# According to PubChem BioAssay (NCATS):
# Records with an inconclusive call do not appear. A call without a number means that no potency is given here. Calls of active or inactive are those of the source. Calls follow the shape of the dose curve; as a rule, active = well fitted cell-killing curve with a large enough effect; inconclusive = small, poorly fitted or top-dose-only effect, or effect the other way; inactive = no such curve, though single readings can be large or run the other way.
# Assay: Viability qHTS for spleen associated tyrosine kinase inhibitor (SYKi) naive MV4-11 cells (AID 1963823); also: nearly all actives have a fitted effect of over 40% in size
# Conditions: MV4-11 AML viability, CellTiter-Glo luminescence, 72 h; series mostly up to 45 µM
# Procedure, shortened: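 Cells: MV4-11, SYK inhibitor naive, 500 per well. Treatment: library compounds, 72 hr, 37 C, 5% CO2. Read-out: CellTiter-Glo luminescence after 10 min RT.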
# Potency is read from the fitted curve at half-maximal effect.
Structure (SMILES),Potency,viability (% of control)
C[C@@H]1C(=O)O[C@H](C)[C@H]1CC(=O)[C@](C)(O)[C@H]1CC[C@@]2(O)C3=CC(=O)[C@@H]4C[C@@H](O)[C@@H](O)C[C@]4(C)C3CC[C@]12C (stereo partly drawn),inactive,
Oc1cccc(Nc2ncnc3sc4c(c23)CCCC4)c1,4.11 µM (active),
CC(C)C(C(=O)N1CCCC1C(=O)O)N(C)C(=O)C(O)Cc1ccccc1 (stereo not drawn),inactive,
COc1ccc(CCc2nc3cc(-c4c(C)noc4C)ccc3n2CC(C)N2CCOCC2)cc1Cl (stereo not drawn),4.11 µM (active),
CC(C)CNC(=O)/C=C/CCCCc1ccc2c(c1)OCO2,inactive,
CSCC1OC(n2cnc3c(=O)[nH]cnc32)C(O)C1O (stereo not drawn),inactive,
COc1ccc(C[C@H](C)NC[C@@H](O)c2ccc(O)c(NC=O)c2)cc1,inactive,
CCC(C)/C=C(C)/C=C/C1=CC2=C(Cl)C(=O)C(C)(OC(C)=O)C(=O)C2=CN1C(CCCN=C(N)N)C(=O)O (stereo not drawn),inactive,
CC1CCC2(C(=O)O)CCC3(C)C(=CCC4C5(C)CCC(O)C(C)(CO)C5CCC43C)C2C1(C)O (stereo not drawn),inactive,
C[C@H]1CC(=O)Nc2cccc(-c3cnn(C(C)(C)C)c3)c2N1,inactive,
COc1cc(O)c2c(c1)C1OC1C[C@H](O)[C@H](O)C(=O)/C=C\C[C@H](C)OC2=O (stereo partly drawn),3.26 µM (active),
COc1cc(/C=C/C=O)cc(OC)c1O[C@@H]1O[C@H](CO)[C@@H](O)[C@H](O)[C@H]1O,inactive,
COC(=O)C1=C(C)NC(COC(N)=O)=C(C(=O)OC(C)C)C1c1cccc(Cl)c1Cl (stereo not drawn),21.1 µM (active),
C[C@H]1/C=C/C=C/C=C/C=C/C=C/[C@@H](O)[C@H](C(=O)O)[C@H](O)C[C@H](O)CCC[C@H](O)C[C@H](O)C[C@H](O)[C@@H](C)C(=O)O[C@@H]1C,inactive,
CC1CCC23COC(=O)C2=CC(O)CC3C1(C)CCC1=CC(O)OC1=O (stereo not drawn),inactive,
CN(C)CCCn1cc(C2=C(c3c[nH]c4ccccc34)C(=O)NC2=O)c2ccccc21,0.0731 µM (active),
COC(=O)c1ccccc1O[C@@H]1O[C@H](CO)[C@@H](O)[C@H](O)[C@H]1O[C@@H]1O[C@@H](C)[C@H](O)[C@@H](O)[C@H]1O,inactive,
COc1ccccc1-n1c(SCC(=O)Nc2nc3ccc(C)cc3s2)nc2c(c1=O)SCC2,inactive,
CC(NCCC(c1ccccc1)c1ccccc1)c1ccccc1 (stereo not drawn),13.3 µM (active),
COC(=O)C1=CO[C@@H](O[C@@H]2O[C@H](CO)[C@@H](O)[C@H](O)[C@H]2O)[C@@H]2[C@@H](C(=O)OC)[C@@H](O)C(O)[C@H]12 (stereo partly drawn),inactive,
COc1c2c(c(C)c3c1C(=O)OC3)O[C@@]1(C)CC(O)C(C(C)(C)O)[C@](C)(CCC(=O)O)[C@H]1C2 (stereo partly drawn),7.96 µM (active),
COC(=O)c1sccc1S(=O)(=O)Nc1ccc(Nc2ccccc2)cc1OC,5.17 µM (active),
CC(O)C(O)/C=C/C=C/C(=O)O[C@@H]1C=C2COC(=O)[C@]2(O)[C@@]2(C)CCCC(C)(C)C12 (stereo partly drawn),inactive,
C[C@@H]1CC[C@]2(C(=O)O[C@@H]3O[C@H](CO[C@@H]4O[C@H](CO)[C@@H](O)[C@H](O)[C@H]4O)[C@@H](O)[C@H](O)[C@H]3O)CC[C@]3(C)C(=CCC4[C@@]5(C)CC[C@H](O)[C@](C)(C(=O)O)C5CC[C@]43C)[C@@H]2[C@]1(C)O (stereo partly drawn),,70.3% [at 9.25 µM] (inactive)
COc1cc(CCc2ccccc2)c(C(=O)O)c2c1CC(C(C)(C)O)O2 (stereo not drawn),inactive,
C[C@@H]1O[C@@H](O[C@H]2[C@H](OC(=O)[C@]34CCC(C)(C)C[C@H]3C3=CCC5[C@@]6(C)CC[C@H](O[C@@H]7O[C@H](CO[C@@H]8OC[C@H](O)[C@H](O)[C@H]8O)[C@@H](O)[C@H](O)[C@H]7O)C(C)(C)C6CC[C@@]5(C)[C@]3(C)C[C@H]4O)OC[C@@H](O)[C@@H]2O)[C@H](O)[C@H](O)[C@H]1O[C@@H]1OC[C@H](O)[C@H](O[C@@H]2OC[C@@H](O)[C@H](O)[C@H]2O)[C@H]1O (stereo partly drawn),,84.1% [at 9.25 µM] (inactive)
CCC(C)C1NC(=O)C2CCCN2C(=O)C(C(C)C)NC(=O)c2ccccc2NC(=O)C(Cc2ccc(O)cc2)NC(=O)C(C)NC(=O)C(C(C)O)NC1=O (stereo not drawn),inactive,
C=C[C@H]1[C@H](O[C@@H]2O[C@H](CO)[C@@H](O)[C@H](O)[C@H]2O)OC=C(C(=O)OC)[C@H]1C[C@@H]1N[C@H](C(=O)O)Cc2c1[nH]c1ccccc21,inactive,
